Structures are written as SMILES. Inconclusive results are not listed. A number with no mark means an inactive call. Active and inactive are the calls of the source. Calls follow the shape of the dose curve; as a rule, active = well fitted curve in the direction sought with a large enough effect; inconclusive = small, poorly fitted or top-dose-only effect, or effect the other way, or another doubt; inactive = no such curve, though single readings can be large or run the other way.

Sequence of Epidermal growth factor receptor (Homo sapiens) (P00533 whole entry T790M/L858R, looked up): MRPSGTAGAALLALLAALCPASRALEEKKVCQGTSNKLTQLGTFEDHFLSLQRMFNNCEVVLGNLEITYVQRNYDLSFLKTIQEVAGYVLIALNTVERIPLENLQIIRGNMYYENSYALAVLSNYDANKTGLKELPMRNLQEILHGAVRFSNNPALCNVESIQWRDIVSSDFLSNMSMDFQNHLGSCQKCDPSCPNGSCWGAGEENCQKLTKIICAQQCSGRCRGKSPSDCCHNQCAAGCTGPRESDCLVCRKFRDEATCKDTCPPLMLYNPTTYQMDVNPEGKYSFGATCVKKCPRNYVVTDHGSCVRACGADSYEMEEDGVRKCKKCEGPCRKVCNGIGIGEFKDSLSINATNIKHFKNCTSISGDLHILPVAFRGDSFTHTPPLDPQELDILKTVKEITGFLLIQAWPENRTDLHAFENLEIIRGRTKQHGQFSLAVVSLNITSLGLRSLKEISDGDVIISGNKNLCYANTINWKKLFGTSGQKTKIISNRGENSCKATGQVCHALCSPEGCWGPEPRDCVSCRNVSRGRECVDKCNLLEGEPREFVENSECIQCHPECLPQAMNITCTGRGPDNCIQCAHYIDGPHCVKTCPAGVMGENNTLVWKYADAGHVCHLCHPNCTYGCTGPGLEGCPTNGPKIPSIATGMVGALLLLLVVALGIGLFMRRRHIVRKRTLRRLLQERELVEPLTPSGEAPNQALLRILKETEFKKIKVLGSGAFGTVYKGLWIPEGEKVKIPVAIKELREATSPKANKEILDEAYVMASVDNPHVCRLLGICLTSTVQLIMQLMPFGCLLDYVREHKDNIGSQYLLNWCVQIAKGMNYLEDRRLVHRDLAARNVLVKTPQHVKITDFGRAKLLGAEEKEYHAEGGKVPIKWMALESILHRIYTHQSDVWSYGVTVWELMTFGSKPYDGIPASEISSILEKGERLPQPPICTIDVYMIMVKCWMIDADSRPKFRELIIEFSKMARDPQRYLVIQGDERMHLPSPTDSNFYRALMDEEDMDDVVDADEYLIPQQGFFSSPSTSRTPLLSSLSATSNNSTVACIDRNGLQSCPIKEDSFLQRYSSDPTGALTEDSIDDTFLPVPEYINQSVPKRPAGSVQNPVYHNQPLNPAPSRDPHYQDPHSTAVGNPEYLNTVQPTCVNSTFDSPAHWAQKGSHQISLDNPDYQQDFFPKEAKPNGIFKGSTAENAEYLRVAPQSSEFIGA

The test has as its target Epidermal growth factor receptor (Homo sapiens) (UniProt P00533). Kind of test: Assay for Inhibitors of the ERK Signaling Pathway using a Homogeneous Screening Assay: EGFR T790M/L858R Kinase Inhibition. To be noted: series mostly up to 65.8 µM; activity change, negative = inhibition: at the top concentration. From the text:
qHTS Assay for Inhibitors of the ERK Signaling Pathway using a Homogeneous Screening Assay
NIH Chemical Genomics Center [NCGC]
NIH Molecular Libraries Screening Centers Network [MLSCN]
Assay Submitter (PI): Dr. Wei Zheng, NCGC/NIH
The Ras/extracellular-signal-regulated kinase (ERK) mitogen activated protein (MAP) kinase signaling pathway (ERK1/2 cascade) plays is a key role in transmitting signals from the cell surface to the nucleus (Nishida and Gotoh 1993; Chang and Karin, 2001). The cascade is initiated by the small G-protein Ras, which recruits Raf […], where activation occurs. Alternatively, this pathway can be activated by elevating intracellular cAMP.
Activation of the ERK pathway is essential in increased cell division and cell survival. Sustained and constitutive activation of the ERK pathway, however, has been linked to uncontrolled cell proliferation, increased cell survival, and tumor progression. Thus, the ERK has been as an attractive target for cancer chemotherapy in the past few years (Sebolt-Leopold and Herrera, 2004). Given its physiological and pathological importance, assessment of ERK phosphorylation has been broadly performed in both basic research and drug discovery. Most assays for the measurement of ERK phosphorylation use the antibody-based detection methods, such as western blot and ELISA. These assays require multiple reagent additions with cell wash steps and are not suitable for high-throughput screening.
The current cell-based ERK phosphorylation assay was performed using AlphaScreen platform. AlphaScreen is a two bead-based proximity-dependent chemical energy transfer luminescent assay platform. The assay reagents (ERK SureFire(TM) kit) were supplied from TGR BioSciences (Australia). In the presence of specific antibodies, phosphorylated ERK will bring "donor" and "acceptor" beads to a proximity range (<200 nm), and subsequently lead a chemical luminescent reaction upon exciting donor beads with 680 nm laser. To validate pathway hits from the cell-based assay, enzyme assays consisting of EGFR tyrosine kinase, Raf and MEK were used as a means of deciphering the enzymes of target for the prioritized group of compounds derived from the HEK-293 cell based assay. The compounds were tested against significant members of the ERK signaling pathway EGFR and EGFR mutants (EGFR L858R, EGFR T790M, and EGFR L858R T790M). In order to establish the specificity of the prioritized compounds for EGFR and EGFR mutants, the compounds were also assayed against other important ERK signaling pathway enzymes, c-RAF and MEK-1.
NCGC Assay Protocol Summary:
The HTRF kinase assay (components supplied as kit by Cisbio) was chosen for the EGFR and EGFR mutant enzyme assays that applied the time resolved fluorescence resonance energy transfer (TR-FRET) principle. A peptide substrate is labeled with a biotin that can bind to XL665 labeled streptavidin and the anti-phosphoresidue antibody is labeled with Eu+. Upon phosphorylation of the substrate, the antibody binds to phosphorylated substrate that enables TR-FRET detection in homogenous assay format.
An HTRF Kinease TK assay kit (Cisbio, Bedford, MA) was used to develop the EGFR and EGFR mutant assays (Harbert et al., 2008. Harbert C, Marshall J, Soh S, Steger K. Development of a HTRF Kinase Assay for Determination of Syk Activity. Current Chemical Genomics. 1: 20-26. 2008). EGFR and EGFR mutants were obtained from Invitrogen. The assay buffer was composed of 50 mM HEPES (pH 7.0), 5 mM MgCl2, 5mM DTT, 0.1 % NaN3, 0.1 % BSA and 0.1 mM orthovanadate.
The HTRF assays were preformed according to the HTRF Kinease TK kit. Optimization for each enzyme was preformed in 384 well format (data not included). All reagents were dispensed into 1536 well plates.
(1) Enzyme, […] EGFR at 3 nM final
(2) Compound, 22 nl, Library Compounds in 0.128 to 10 mM titration series or control
(3) Reagent, 1.5 ul 10 uM ATP and 0.25 uM substrate final
(4) Incubation for 30 min, Ambient conditions
[…]
`Cn1nc(-c2ccccn2)nc2c(=O)n(C)c(=O)nc1-2`: the “activity change, negative = inhibition” value is 9.12% [at 21.9 µM]. With `COc1ccc(C(=O)c2ccc(Cl)c([N+](=O)[O-])c2)cc1`, the “activity change, negative = inhibition” value is 1.54%. On the same count and under the same terms, for `O=C(Nc1nc(-c2ccccc2)cs1)c1ccc(N2CCOCC2)c([N+](=O)[O-])c1` the value was -1.3%. As to `Cc1ccc2nc(=O)c(NNc3ccccc3)cnc2c1`, the Potency was 3.55 µM (active).

For `Cc1ccc(NNc2c(C)nc3ccccc3nc2=O)cc1`, the “activity change, negative = inhibition” value is 9.82% [at 21.9 µM]. For the molecule `Fc1ccc(Nc2ncnc3sc4c(c23)CCC4)cc1F`, the “activity change, negative = inhibition” value was -14.1%. Same read-out and setting: with `CS(=O)(=O)CCNCc1nc(-c2ccc3ncnc(Nc4ccc(OCc5cccc(F)c5)c(Cl)c4)c3c2)cs1` the figure was -1.71%. Consider `CCn1c(=O)c2[nH]c(-c3ccccc3)nc2n(CC)c1=O`, for which the “activity change, negative = inhibition” value is -10.9% [at 21.9 µM]. As to `N#C/C(=C(/N)Sc1ccc(N)cc1)c1ccccc1C(F)(F)F`, the Potency result is “inactive”. Turning to `Cn1c(=O)[nH]c2nnc(-c3ccc(Cl)c(Cl)c3)nc2c1=O`, the “activity change, negative = inhibition” value was 3.61%. Same read-out and setting: for `CCN(CC)CCC(=O)Nc1cccc2c1C(=O)c1ccccc1C2=O` the value was -8.96% [at 21.9 µM]; for `CNc1cccc2c1C(=O)c1ccccc1C2=O`, 21.5%. With `O=C1c2ccccc2C(=O)c2c(NCCCN(CCO)CCO)cccc21`, the “activity change, negative = inhibition” value was 27.1%. `Cn1nc(-c2ccc(Cl)cc2)nc2c(=O)n(C)c(=O)nc1-2`: the “activity change, negative = inhibition” value is 13.9% [at 21.9 µM].

With `Cc1nc2ccccc2nc(=O)c1NNc1ccccc1`, the Potency was 3.16 µM (active).

The values are drawn from PubChem BioAssay AID1726 (National Center for Advancing Translational Sciences (NCATS), 2009).
